± gives the standard deviation.
test system: EfPiwi piRISC loaded with piRNA #1 (26 nt); assay: pre-steady-state target cleavage rate (min^-1); auxiliary factor: 500 nM Ephydatia muelleri Gtsf1; guide: piRNA #1 5'p-UGAGGUAGUAGGUUGUAUAGUAUCCA; MIWI and MILI are mouse PIWI proteins and EfPiwi is from a freshwater sponge; tags in brackets are library labels; higher = faster piRNA-guided slicing of the target
Summary of the method: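 With or without 500 nM GTSF1 partner protein, 1 nM active affinity-purified piRISC carrying one synthetic guide was mixed with 0.1 nM transcribed, DNA-blocked target RNA library in HEPES–potassium acetate buffer at 33 °C for 0–8 or 0–960 min. Uncleaved targets were sequenced and normalised to depth and to weakly complementary targets, three trials were pooled, and k3 was capped at 0.0001 min^-1. The pre-steady-state cleavage rate came from a burst-and-steady-state fit.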

Row | Sequence | pre-steady-state target cleavage rate
1 | GGAGACCAUACUAUACAGACCUACUACCUCA | 0.0137 ± 0.0061
2 | GGAGAGGAUACUAUACUAACCUACUACCUCA | 0.0128 ± 0.007
3 | GGAGACCUAACUAUACAACCUACUACCACA | 0.00545 ± 0.0034
4 | GGAGACCUAUCUGAUACAACCUACUACCUCA | 0.00758 ± 0.0035
5 | GGAGUGGAUACUAUACAACCUACUUCCUGA | 0.00267 ± 0.0023
6 | GGAGUGGAUACUAUACAACCUGACUACCUCA | 0.00415 ± 0.002
7 | GGAGACCUAUGUAUAGAACCUUCUACCUCA | < 0.0001
8 | GGAGACCUAACUAUACAACGAACUACCUCA | < 0.0001
9 | GGAGACCAAACUAUACAACCUUCUACCUCA | 0.00406 ± 0.0026
10 | GGAGACCAAACUAUACAACCAACUACCUCA | 0.00588 ± 0.003
11 | GGAGAGGAUACUAUACAACCUAGUAGCUCA | 0.00479 ± 0.0019
12 | GGAGAGGAUACUAUACAACCUAGUUCCUCA | 0.00396 ± 0.0022
13 | GGAGACCUAUCUAUACAACCUAGUACGUCA | 0.00316 ± 0.0024
14 | GGAGAGUAUACUAUACAACCUACUACCUCA | 0.0182 ± 0.0087
15 | GGAGACCUAUGAAUACAACCUACUACCUUA | 0.00423 ± 0.0038
16 | GGAGACCUAUGAAUAGAACCUUCUACCUCA | < 0.0001
17 | GGAGACGAUACUAUACAACCUACUUGGUCA | 0.00312 ± 0.0021
18 | GGAGUGGAUACUAUACAACCUAACUACCUCA | 0.00456 ± 0.0023
19 | GGAGAGGAUACUAUACAACCUACUACCCUCA | 0.00508 ± 0.0022
20 | GGAGACCUAUCCAUACAACCUACUACCUCA | 0.0212 ± 0.01
21 | GGAGAGGAUACUAUACGAACCUACUACCUCA | 0.0069 ± 0.0052
22 | GGAGACGAUACUAUACAACCUACAACCACA | 0.00436 ± 0.0022
23 | GGAGAGGAGUACUAUACAACCUACUACCUCA | 0.00348 ± 0.003
24 | GGAGUGGAUACUAUACAACCUUACUACCUCA | 0.00695 ± 0.0034

From the supplement of paper PMC10338343
